In PubChem BioAssay:
This is one part of the list. The source made the active and inactive calls.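 The calls were made as follows, unless noted: active = mean inhibition above 46.5%, the solvent-only control mean plus 3 SD; inactive = the rest.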

How the values were obtained:
[1] = target: Nuclear receptor coactivator 3 (Homo sapiens) (UniProt Q9Y6Q9); experiment: NCOA3 GAL4-fusion reporter inhibition – cell-based, luminescence, quadruplicate, confirmation (AID 588792;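 active = mean inhibition over 43.08%, the solvent-only control mean plus 3 SD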;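 also: 0% = DMSO treated cells and 100% = gossypol at 36 µM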); settings: HEK293 GAL4-SRC3 luciferase reporter, at 3.6 µM, active compounds read high
Nuclear receptor coactivator 3 (Homo sapiens), sequence (Q9Y6Q9 whole entry, looked up, the tested form may be a part): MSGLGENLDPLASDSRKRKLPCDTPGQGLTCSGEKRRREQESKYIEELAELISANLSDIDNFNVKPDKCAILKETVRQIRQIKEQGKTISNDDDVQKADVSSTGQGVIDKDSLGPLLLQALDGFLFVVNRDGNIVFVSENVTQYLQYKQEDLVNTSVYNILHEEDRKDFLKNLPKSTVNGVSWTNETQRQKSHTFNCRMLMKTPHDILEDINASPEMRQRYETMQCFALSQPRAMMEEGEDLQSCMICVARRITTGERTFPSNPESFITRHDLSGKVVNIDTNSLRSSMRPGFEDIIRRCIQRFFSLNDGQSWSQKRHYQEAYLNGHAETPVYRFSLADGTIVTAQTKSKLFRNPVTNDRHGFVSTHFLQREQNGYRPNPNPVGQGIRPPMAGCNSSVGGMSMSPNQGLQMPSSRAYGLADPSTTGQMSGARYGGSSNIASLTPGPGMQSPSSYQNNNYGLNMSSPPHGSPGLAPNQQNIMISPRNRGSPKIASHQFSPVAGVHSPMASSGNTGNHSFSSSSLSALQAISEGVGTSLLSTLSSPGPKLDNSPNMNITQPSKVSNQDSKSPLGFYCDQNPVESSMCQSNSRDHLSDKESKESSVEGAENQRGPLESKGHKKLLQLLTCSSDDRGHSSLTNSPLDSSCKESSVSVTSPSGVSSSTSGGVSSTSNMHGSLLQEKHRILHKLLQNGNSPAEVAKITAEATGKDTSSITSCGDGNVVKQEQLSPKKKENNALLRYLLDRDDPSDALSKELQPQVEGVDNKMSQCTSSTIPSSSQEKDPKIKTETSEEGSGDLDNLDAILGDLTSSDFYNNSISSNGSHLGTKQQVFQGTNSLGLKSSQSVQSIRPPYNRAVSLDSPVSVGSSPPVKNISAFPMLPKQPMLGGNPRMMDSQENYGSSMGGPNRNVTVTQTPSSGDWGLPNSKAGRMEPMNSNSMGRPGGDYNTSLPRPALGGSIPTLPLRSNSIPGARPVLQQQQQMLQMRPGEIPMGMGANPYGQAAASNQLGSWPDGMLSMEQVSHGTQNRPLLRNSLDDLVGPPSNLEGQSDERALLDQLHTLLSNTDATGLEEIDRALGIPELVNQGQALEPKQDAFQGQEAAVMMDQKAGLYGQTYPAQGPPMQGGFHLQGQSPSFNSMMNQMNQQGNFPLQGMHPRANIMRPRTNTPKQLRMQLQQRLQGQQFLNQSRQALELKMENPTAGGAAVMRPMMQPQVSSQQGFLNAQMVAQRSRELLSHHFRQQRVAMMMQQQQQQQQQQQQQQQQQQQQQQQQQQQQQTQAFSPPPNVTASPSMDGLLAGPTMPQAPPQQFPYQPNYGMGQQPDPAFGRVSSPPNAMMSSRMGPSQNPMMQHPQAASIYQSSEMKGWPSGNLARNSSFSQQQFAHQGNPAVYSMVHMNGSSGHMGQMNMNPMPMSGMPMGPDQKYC

[2] = system: transactivating tegument protein VP16 (Human herpesvirus 1), Gal4-VP16 luciferase reporter; experiment: repression of VP16-driven luciferase reporter – cell-based, luminescence, high throughput, counter-screen for SRC3 inhibitor project (AID 588794; in the data active = inhibition above about 30%); settings: mammalian cells, at 3.6 µM, active compounds read high
[3] = target: Nuclear receptor coactivator 1 (Homo sapiens) (UniProt Q15788); experiment: NCOA1 GAL4-fusion reporter inhibition – cell-based, luminescence, quadruplicate, confirmation (AID 588820;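 active = mean inhibition above 46.68%, the untreated control wells mean plus 3 SD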;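 also: 0% = DMSO wells and 100% = gossypol 36 µM treated wells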); settings: HEK293 GAL4-SRC1 luciferase reporter, at 3.6 µM, active compounds read high
Nuclear receptor coactivator 1 (Homo sapiens), sequence (Q15788 whole entry, looked up, the tested form may be a part): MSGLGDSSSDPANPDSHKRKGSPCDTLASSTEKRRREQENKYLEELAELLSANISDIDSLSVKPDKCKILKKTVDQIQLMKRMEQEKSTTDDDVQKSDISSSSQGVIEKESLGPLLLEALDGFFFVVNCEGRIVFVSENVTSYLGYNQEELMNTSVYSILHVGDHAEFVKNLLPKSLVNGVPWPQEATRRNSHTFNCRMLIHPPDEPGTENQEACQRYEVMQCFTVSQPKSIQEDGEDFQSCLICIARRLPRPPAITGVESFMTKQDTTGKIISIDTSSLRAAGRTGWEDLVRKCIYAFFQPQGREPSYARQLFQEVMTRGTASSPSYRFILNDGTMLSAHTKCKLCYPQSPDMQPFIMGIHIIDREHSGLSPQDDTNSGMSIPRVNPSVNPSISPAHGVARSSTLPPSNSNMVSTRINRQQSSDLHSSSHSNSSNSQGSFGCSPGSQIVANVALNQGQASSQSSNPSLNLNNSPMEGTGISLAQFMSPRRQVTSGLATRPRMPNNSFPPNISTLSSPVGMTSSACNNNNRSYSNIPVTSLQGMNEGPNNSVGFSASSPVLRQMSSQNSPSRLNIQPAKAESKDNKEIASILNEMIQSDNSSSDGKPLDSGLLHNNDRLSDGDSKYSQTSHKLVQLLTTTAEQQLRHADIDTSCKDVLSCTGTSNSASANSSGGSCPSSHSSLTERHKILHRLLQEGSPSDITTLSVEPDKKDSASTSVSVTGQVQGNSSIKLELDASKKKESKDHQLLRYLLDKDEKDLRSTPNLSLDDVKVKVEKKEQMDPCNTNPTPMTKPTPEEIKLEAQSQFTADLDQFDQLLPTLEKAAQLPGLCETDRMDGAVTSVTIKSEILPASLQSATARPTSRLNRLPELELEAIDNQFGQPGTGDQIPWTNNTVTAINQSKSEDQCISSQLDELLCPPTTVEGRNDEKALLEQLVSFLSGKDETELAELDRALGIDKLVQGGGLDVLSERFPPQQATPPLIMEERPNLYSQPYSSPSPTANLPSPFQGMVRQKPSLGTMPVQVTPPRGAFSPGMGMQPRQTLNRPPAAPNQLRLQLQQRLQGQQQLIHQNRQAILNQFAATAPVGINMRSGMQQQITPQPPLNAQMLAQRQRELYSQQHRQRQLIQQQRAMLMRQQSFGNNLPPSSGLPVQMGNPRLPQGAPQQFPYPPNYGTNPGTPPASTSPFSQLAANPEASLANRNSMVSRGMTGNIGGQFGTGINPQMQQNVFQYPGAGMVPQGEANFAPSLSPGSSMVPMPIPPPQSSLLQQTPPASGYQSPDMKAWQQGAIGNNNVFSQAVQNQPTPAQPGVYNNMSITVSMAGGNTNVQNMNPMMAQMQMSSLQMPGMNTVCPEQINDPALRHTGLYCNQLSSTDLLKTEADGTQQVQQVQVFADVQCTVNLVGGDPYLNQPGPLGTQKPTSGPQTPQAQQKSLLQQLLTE

[4] = repression of VP16-driven luciferase reporter – cell-based, luminescence, high throughput, counter-screen for SRC1 inhibitor project (AID 588824; in the data active = inhibition above about 25%); settings: cell-based VP16 transactivation luciferase luminescence; at 3.6 µM; active compounds read high
[5] = system: transactivating tegument protein VP16 (Human herpesvirus 1); experiment: compounds suppressing VP16-driven luciferase signal – cell-based, luminescence, single concentration, counter-screen for SRC2 inhibitor project (AID 652007; in the data active = inhibition above about 36%); settings: cell-based VP16 transactivation luciferase reporter, at 8.9 µM, active compounds read high
[6] = target: Nuclear receptor coactivator 2 (Homo sapiens) (UniProt Q15596); experiment: inhibition of GAL4-SRC2 driven luciferase expression – cell-based, luminescence, HEK293, triplicate, confirmation (AID 652008); settings: HEK293 GAL4-SRC2 luciferase reporter, at 8.9 µM, active compounds read high;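 also: 0% = DMSO-treated cells and 100% = Gossypol at 36 µM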
Nuclear receptor coactivator 2 (Homo sapiens), sequence (Q15596 whole entry, looked up, the tested form may be a part): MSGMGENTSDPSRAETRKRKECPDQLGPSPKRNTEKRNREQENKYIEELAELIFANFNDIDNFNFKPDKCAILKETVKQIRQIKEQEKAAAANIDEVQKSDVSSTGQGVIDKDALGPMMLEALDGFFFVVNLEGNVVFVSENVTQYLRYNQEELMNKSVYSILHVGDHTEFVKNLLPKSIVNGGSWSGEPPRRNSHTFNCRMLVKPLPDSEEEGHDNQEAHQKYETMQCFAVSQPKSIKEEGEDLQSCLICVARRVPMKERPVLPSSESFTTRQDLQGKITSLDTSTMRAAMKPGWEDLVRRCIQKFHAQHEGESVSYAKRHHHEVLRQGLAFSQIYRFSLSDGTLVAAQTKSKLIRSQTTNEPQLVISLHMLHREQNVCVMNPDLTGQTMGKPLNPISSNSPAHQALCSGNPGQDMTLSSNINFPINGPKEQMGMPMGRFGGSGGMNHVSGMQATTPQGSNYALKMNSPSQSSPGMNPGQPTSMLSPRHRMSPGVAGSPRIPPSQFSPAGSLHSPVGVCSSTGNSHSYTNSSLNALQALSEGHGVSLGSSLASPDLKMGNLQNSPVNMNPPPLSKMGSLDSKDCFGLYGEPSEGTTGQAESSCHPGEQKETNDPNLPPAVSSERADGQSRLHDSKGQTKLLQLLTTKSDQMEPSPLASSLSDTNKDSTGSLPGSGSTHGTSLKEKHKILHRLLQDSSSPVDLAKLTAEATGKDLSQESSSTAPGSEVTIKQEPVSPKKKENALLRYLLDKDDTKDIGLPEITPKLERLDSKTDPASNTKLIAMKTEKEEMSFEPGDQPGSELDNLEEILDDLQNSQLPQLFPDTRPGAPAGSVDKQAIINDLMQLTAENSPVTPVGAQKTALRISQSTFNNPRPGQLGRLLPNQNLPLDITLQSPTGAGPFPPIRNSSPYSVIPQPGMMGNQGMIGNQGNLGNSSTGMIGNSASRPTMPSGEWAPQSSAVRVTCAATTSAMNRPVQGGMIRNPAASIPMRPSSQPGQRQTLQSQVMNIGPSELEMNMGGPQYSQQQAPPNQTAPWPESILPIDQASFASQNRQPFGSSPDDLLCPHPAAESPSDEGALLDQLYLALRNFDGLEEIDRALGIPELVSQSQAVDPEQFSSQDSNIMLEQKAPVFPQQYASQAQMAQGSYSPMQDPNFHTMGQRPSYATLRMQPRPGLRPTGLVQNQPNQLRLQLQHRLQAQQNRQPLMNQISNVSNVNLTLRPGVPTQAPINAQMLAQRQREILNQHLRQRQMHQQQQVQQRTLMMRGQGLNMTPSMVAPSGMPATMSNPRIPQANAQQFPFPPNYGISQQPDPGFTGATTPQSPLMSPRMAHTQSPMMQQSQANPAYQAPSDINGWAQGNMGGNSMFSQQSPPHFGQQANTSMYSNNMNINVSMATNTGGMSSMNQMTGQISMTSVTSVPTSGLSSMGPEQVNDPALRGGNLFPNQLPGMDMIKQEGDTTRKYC

[7] = VP16-driven transactivation reporter suppression – cell-based, luminescence, HEK293, counter-screen for COUP-TFII antagonist project (AID 687007; in the data active = inhibition above about 13%); settings: HEK293 Gal4-VP16 luciferase reporter, at 8.5 µM, active compounds read high
[8] = target: COUP transcription factor 2 (Homo sapiens) (UniProt P24468); experiment: retest of COUP-TFII reporter suppressors – cell-based, luciferase reporter, HEK293, triplicate, confirmation (AID 687008;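 active = mean inhibition over three repeats above a set limit taken from the earlier primary screen, cut at about 38% in these data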;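 also: 100% = cells given the luciferase reporter alone without the COUP-TF2 vector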); settings: HEK293 NGFI-A luciferase reporter, luminescence; at 8.5 µM; active compounds read high
COUP transcription factor 2 (Homo sapiens), sequence (P24468 whole entry, looked up): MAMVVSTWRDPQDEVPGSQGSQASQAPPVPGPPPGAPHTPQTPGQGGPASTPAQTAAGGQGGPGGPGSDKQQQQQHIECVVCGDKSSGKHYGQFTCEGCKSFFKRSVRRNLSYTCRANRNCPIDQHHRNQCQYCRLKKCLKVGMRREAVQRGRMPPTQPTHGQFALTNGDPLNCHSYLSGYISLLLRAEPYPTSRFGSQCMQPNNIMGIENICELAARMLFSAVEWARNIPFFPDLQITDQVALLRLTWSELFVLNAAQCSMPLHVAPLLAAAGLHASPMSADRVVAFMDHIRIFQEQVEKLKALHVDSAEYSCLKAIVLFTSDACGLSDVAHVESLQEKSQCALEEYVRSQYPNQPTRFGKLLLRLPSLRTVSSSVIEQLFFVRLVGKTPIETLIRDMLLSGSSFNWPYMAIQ

Measured: inhibition

Cc1cc(C(=O)COc2cccnc2[N+](=O)[O-])c(C)n1-c1ccccc1
active: [6] 68.1%
inactive: [1] -5.17% | [2] -52.9% | [3] -11.3% | [4] -70.8% | [5] -71.7%

O=C1C=CC(=C(c2ccc(O)cc2)c2ccc(O)cc2)C=C1
active: [1] 71.2% | [2] 47.5% | [3] 54% | [4] 46.8%
inactive: [5] 26.8% | [6] 27.1%

O=C(Nc1ccccc1Oc1ccccc1)c1cc([N+](=O)[O-])ccc1Cl
inactive: [2] 24.8% | [3] 24.8% | [5] 21.9%
active: [1] 52.5% | [4] 33.9% | [6] 50.4%

CCc1ccc(N(CC)c2ncnc3nc[nH]c23)cc1
active: [1] 50.1% | [2] 33% | [3] 56.7% | [4] 36.9% | [6] 50.7%
inactive: [5] 4.69% | [7] -1.24% | [8] 17.4%

COc1ccc(-c2[nH]ncc2-c2ccc3c(c2)OCCO3)c(O)c1
inactive: [5] 11.7%
active: [1] 74.4% | [2] 58.3% | [3] 72% | [4] 59.5% | [6] 47.5%

CCOc1ccc(Nc2ncnc3ccc([N+](=O)[O-])cc23)cc1
active: [1] 70% | [2] 43.6% | [3] 65.8% | [4] 53.7% | [6] 47.4%
inactive: [5] -19.7%

NC(=O)c1sc2nc3c(c(-c4ccccc4)c2c1N)CCC3
inactive: [5] 12.9% | [8] 31.9%
active: [1] 77.1% | [2] 54.8% | [3] 72.8% | [4] 49.3% | [6] 51% | [7] 18.6%

O=C(CCl)N(C1CCCC1)C1CCS(=O)(=O)C1 (configuration not stated)
inactive: [5] 30.6%
active: [1] 71.6% | [2] 42.4% | [3] 58.3% | [4] 38.2% | [6] 63.6%
